From PubChem BioAssay (EPA / NIEHS)
Results filed as inconclusive are left out. Activity calls are given as the source filed them. The calls were made as follows, unless noted: active = hit-call score of the fitted dose curve at least 0.9, where 1 is the maximum; inconclusive = response in the unintended direction; inactive = score below 0.9.

Experiments:
[1] = ATG_TCF_b_cat_CIS: Attagene CIS-FACTORIAL HepG2 Assay for human T-Cell-Factor with beta-catenin (TCF/b-cat) (AID 2282965; active = hit-call score of the fitted dose curve at least 0.9, where 1 is the maximum; inactive = score below 0.9); conditions: HepG2 TCF/beta-catenin cis-reporter transcription, actives raise or lower the signal
Method in brief: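 Measured: reporter mRNA in HepG2 transiently transfected with cis-promoter reporter units, 24 h after chemical addition. Fitting was bidirectional, DMSO as negative control.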

[2] = ATG_VDRE_CIS: Attagene CIS-FACTORIAL HepG2 Assay for human Vitamin D Receptor Element (VDRE) (AID 2282968; active = hit-call score of the fitted dose curve at least 0.9, where 1 is the maximum; inactive = score below 0.9); conditions: HepG2 VDRE cis-reporter transcription, actives raise or lower the signal
Method in brief: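 Measures endogenous factor activity through cis-element-driven reporter transcripts in transiently transfected HepG2. Cells are treated 24 h; reporter mRNA is quantified by RT-PCR and capillary electrophoresis; fitting is bidirectional.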

[3] = target: Nuclear receptor subfamily 1 group I member 3 (Homo sapiens) (UniProt Q14994); test: ATG_CAR_TRANS: Attagene TRANS-FACTORIAL HepG2 Assay for human Constitutive Androstane Receptor (CAR) (AID 2282969); conditions: HepG2 Attagene TRANS-FACTORIAL CAR reporter;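 also: activators raise reporter mRNA above DMSO so AC50 marks induction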
Nuclear receptor subfamily 1 group I member 3 (Homo sapiens), sequence (Q14994 whole entry, looked up, the tested form may be a part): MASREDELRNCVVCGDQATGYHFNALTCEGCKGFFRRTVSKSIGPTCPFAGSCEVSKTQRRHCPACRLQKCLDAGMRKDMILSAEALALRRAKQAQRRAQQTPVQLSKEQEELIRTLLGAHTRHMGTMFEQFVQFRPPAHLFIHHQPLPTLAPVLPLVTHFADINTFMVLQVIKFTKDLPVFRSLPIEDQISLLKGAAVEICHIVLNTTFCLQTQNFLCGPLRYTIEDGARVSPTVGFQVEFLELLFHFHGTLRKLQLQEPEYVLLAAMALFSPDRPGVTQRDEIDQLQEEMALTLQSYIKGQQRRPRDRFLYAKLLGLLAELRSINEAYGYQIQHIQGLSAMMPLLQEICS
Method in brief: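 Signal is reporter mRNA induction relative to DMSO, measured 24 h after dosing by RT-PCR with fluorescent primer extension and capillary electrophoresis. Human HepG2 liver cells carried transiently transfected chimeric NR-Gal4/GAL4-UAS reporter constructs.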

[4] = target: Estrogen receptor (Homo sapiens) (UniProt P03372); test: ATG_ERa_TRANS: Attagene TRANS-FACTORIAL HepG2 Assay for human Estrogen Receptor alpha (ERa) (AID 2282970); conditions: HepG2 Attagene TRANS ERa GAL4 reporter, mRNA
Estrogen receptor (Homo sapiens), sequence (P03372 whole entry, looked up, the tested form may be a part): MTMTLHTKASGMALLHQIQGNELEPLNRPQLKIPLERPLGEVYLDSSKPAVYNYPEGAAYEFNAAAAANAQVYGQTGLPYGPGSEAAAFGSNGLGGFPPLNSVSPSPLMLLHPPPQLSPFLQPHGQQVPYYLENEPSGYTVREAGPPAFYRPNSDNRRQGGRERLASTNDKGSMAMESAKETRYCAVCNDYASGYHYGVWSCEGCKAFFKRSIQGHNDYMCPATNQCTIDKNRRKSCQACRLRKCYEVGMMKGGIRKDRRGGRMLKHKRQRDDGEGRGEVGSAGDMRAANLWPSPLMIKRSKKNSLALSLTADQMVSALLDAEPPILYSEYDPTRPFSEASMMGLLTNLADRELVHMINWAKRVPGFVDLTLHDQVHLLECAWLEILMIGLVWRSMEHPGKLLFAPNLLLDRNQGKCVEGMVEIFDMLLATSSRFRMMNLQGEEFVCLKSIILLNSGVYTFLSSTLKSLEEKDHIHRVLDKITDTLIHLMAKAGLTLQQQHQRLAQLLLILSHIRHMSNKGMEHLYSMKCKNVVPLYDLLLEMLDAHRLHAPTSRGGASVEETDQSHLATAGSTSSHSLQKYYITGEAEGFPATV
Method in brief: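 Gal4-fusion ERa transactivation, measured as reporter transcript level in transiently transfected HepG2 cells. Exposure 24 h; RT-PCR plus capillary electrophoresis with fluorescence detection.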

[5] = target: X-box-binding protein 1 (Homo sapiens) (UniProt P17861); test: ATG_Xbp1_CIS: Attagene CIS-FACTORIAL HepG2 Assay for human X-box Binding Protein 1 (XBP1) (AID 2282972; active = hit-call score of the fitted dose curve at least 0.9, where 1 is the maximum; inactive = score below 0.9); conditions: HepG2 XBP1 cis-element reporter, Attagene multiplex; actives raise or lower the signal
X-box-binding protein 1 (Homo sapiens), sequence (P17861 whole entry, looked up): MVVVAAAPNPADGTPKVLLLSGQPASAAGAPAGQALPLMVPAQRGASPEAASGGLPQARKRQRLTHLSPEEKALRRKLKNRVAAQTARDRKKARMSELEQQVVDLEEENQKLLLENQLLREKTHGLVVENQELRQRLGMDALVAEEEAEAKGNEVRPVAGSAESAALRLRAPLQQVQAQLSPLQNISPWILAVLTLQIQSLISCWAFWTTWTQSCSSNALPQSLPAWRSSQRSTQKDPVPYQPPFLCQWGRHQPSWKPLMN
Method in brief: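 Multiplexed cis-reporter readout in transfected HepG2 liver cells. Exposure lasted 24 hours. Activity in either direction was fitted against DMSO as negative control and baseline.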

[6] = ATG_M_19_TRANS: Attagene TRANS-FACTORIAL HepG2 Assay for M19 Transcription Factor (Internal Marker) (AID 2282974); conditions: HepG2 Attagene TRANS-FACTORIAL M19 internal marker reporter
Method in brief: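 Reporter mRNA induction was measured in transfected HepG2 cells 24 h after dosing. Endpoint fitted upward relative to DMSO and serves as a background control within the multiplexed TRANS panel.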

[7] = target: Oxysterols receptor LXR-alpha (Homo sapiens) (UniProt Q13133); test: ATG_LXRa_TRANS: Attagene TRANS-FACTORIAL HepG2 Assay for human Liver X Receptor alpha (LXRa) (AID 2282980); conditions: HepG2 Attagene TRANS reporter, LXRa transactivation
Oxysterols receptor LXR-alpha (Homo sapiens), sequence (Q13133 whole entry, looked up, the tested form may be a part): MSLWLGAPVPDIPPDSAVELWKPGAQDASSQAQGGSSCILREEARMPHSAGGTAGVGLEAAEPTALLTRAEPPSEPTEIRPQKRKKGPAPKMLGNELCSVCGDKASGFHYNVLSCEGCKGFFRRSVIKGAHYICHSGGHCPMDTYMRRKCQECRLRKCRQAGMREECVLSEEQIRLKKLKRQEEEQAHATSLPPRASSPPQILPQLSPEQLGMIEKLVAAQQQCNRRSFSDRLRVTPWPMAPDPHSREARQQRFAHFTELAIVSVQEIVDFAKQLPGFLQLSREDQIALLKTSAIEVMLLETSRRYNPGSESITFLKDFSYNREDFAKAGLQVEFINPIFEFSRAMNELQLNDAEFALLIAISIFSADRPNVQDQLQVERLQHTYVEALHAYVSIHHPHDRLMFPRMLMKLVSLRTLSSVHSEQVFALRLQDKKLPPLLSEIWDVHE
Method in brief: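 HepG2 cells transiently transfected with GAL4-UAS reporter units for chimeric NR-Gal4 proteins, exposed to chemicals for 24 h. Reporter mRNA quantified by RT-PCR and capillary electrophoresis; gain of signal fitted relative to DMSO.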

[8] = ATG_M_06_TRANS: Attagene TRANS-FACTORIAL HepG2 Assay for M06 Transcription Factor (Internal Marker) (AID 2282983); conditions: HepG2 Attagene TRANS M06 internal marker reporter
Method in brief: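 mRNA levels of a reporter transcript, quantified as FAM fluorescence on capillary electrophoresis, served as readout. HepG2 cells expressing exogenous GAL4-chimera reporter constructs were exposed for 24 h. Gain of signal over DMSO was evaluated.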

[9] = ATG_M_32_TRANS: Attagene TRANS-FACTORIAL HepG2 Assay for M32 Transcription Factor (Internal Marker) (AID 2282984); conditions: HepG2 Attagene TRANS M32 internal marker reporter
Method in brief: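 Cell-based TRANS-format assay in HepG2: exogenous chimeric GAL4 reporter units transiently expressed, compounds applied 24 h. Reporter mRNA detected by RT-PCR plus capillary electrophoresis; this readout is an internal background marker.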

[10] = target: Transcriptional activator Myb (Homo sapiens) (UniProt P10242); test: ATG_Myb_CIS: Attagene CIS-FACTORIAL HepG2 Assay for human Myeloblastosis (Myb) Proto-Oncogene Transcription Factor (AID 2282986; active = hit-call score of the fitted dose curve at least 0.9, where 1 is the maximum; inactive = score below 0.9); conditions: HepG2 Attagene CIS-FACTORIAL Myb reporter transcription; actives raise or lower the signal
Transcriptional activator Myb (Homo sapiens), sequence (P10242 whole entry, looked up): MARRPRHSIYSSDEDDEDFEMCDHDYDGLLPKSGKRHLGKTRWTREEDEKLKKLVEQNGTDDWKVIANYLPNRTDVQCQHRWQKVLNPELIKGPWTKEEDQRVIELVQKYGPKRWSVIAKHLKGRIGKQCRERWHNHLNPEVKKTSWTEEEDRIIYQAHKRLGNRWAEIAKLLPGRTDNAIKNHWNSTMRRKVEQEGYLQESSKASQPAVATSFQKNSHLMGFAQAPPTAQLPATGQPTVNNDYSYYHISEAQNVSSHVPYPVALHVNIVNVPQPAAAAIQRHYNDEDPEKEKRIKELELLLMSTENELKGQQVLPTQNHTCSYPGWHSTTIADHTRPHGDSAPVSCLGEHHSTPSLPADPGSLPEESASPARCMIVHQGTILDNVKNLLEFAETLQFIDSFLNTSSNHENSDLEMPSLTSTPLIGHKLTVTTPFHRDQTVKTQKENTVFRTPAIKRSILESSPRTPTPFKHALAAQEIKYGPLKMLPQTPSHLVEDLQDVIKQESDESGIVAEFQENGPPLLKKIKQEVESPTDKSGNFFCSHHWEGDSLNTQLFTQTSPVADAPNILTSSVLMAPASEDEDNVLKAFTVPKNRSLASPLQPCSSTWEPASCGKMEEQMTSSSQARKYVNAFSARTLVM
Method in brief: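 Transiently transfected HepG2 cells, treated 24 h. Reporter mRNA quantified by RT-PCR/capillary electrophoresis; bidirectional fit relative to DMSO.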

[11] = ATG_TGFb_CIS: Attagene CIS-FACTORIAL HepG2 Assay for human Transforming Growth Factor (TGF) (AID 2282967; active = hit-call score of the fitted dose curve at least 0.9, where 1 is the maximum; inactive = score below 0.9); conditions: HepG2 Attagene CIS TGFb reporter, mRNA transcription; actives raise or lower the signal
Method in brief: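 Liver HepG2 line, cis-factorial reporter panel, 24 h dosing. Quantitation: RT-PCR products labeled with 6-FAM, cut with HpaI, resolved by capillary electrophoresis; DMSO-referenced bidirectional analysis.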

[12] = target: Oxysterols receptor LXR-beta (Homo sapiens) (UniProt P55055); test: ATG_LXRb_TRANS: Attagene TRANS-FACTORIAL HepG2 Assay for human Liver X Receptor beta (LXRb) (AID 2282981); conditions: HepG2 Attagene TRANS GAL4-LXRb reporter, mRNA
Oxysterols receptor LXR-beta (Homo sapiens), sequence (P55055 whole entry, looked up, the tested form may be a part): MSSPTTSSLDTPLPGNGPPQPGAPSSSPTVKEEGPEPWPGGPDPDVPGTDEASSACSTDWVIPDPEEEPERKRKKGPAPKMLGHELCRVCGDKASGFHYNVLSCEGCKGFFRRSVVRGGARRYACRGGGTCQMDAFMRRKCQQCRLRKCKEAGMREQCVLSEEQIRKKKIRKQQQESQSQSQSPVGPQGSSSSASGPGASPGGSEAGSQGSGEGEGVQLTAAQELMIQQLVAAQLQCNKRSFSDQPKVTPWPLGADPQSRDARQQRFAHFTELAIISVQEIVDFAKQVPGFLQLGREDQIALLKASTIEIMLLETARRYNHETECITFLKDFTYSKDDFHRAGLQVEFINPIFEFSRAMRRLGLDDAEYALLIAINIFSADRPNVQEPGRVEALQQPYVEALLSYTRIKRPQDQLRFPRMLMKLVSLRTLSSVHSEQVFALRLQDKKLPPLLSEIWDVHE
Method in brief: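 After 24 h of chemical treatment, transfected HepG2 cells yield total RNA; reporter cDNA is PCR-amplified, FAM-labelled, HpaI-cut and run on capillary electrophoresis. Signal reflects chimeric LXRb-Gal4 activity on GAL4-UAS reporters.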

[13] = target: Hepatocyte nuclear factor 4-alpha (Homo sapiens) (UniProt P41235); test: ATG_HNF4a_TRANS: Attagene TRANS-FACTORIAL HepG2 Assay for human Hepatocyte Nuclear Factor 4 alpha (HNF4a) (AID 2282982); conditions: HepG2 HNF4a transactivation reporter, mRNA readout
Hepatocyte nuclear factor 4-alpha (Homo sapiens), sequence (P41235 whole entry, looked up): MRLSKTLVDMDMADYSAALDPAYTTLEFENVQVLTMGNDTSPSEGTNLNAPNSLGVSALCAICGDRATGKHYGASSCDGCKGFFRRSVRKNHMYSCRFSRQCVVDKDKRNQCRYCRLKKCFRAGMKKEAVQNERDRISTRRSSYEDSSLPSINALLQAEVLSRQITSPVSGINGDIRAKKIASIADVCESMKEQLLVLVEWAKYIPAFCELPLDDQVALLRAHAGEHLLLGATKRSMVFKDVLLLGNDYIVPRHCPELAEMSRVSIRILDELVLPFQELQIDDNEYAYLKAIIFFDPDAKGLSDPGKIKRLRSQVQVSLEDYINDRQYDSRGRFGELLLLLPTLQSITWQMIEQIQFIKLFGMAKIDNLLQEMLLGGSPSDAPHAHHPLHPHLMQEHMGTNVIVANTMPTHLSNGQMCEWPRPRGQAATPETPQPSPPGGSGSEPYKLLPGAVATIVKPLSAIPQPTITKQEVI
Method in brief: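 Multiplexed reporter assay: transfected HepG2, 24 h exposure, total RNA → oligo(dT) RT → PCR → 6-FAM extension → HpaI digest → CE fluorescence. DMSO = negative control.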

[14] = target: Nuclear receptor subfamily 4 group A member 2 (Homo sapiens) (UniProt P43354); test: ATG_NURR1_TRANS: Attagene TRANS-FACTORIAL HepG2 Assay for human Nuclear Receptor Related Protein 1 (NURR1) (AID 2282985); conditions: HepG2 Attagene TRANS reporter, mRNA readout
Method in brief: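 Measures transcriptional activation by an exogenous NR-Gal4 chimera in transfected HepG2 liver cells. After 24 h, reporter RNA is reverse-transcribed, amplified and resolved by capillary electrophoresis; DMSO defines baseline.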

[15] = target: Steroid hormone receptor ERR1 (Homo sapiens) (UniProt P11474); test: ATG_ERRa_TRANS: Attagene TRANS-FACTORIAL HepG2 Assay for human Estrogen-Related Receptor alpha (ERRa) (AID 2282971); conditions: HepG2 Attagene TRANS reporter, ERRa transactivation
Method in brief: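 HepG2 cells transiently transfected with GAL4-UAS reporter units and chimeric NR-Gal4 constructs; after 24 hour compound incubation, reporter mRNA quantified by RT-PCR, fluorescent labelling and capillary electrophoresis, gain of signal versus DMSO.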

[16] = target: Estrogen-related receptor gamma (Homo sapiens) (UniProt P62508); test: ATG_ERRg_TRANS: Attagene TRANS-FACTORIAL HepG2 Assay for human Estrogen-Related Receptor gamma (ERRg) (AID 2282977); conditions: HepG2 Attagene TRANS reporter, ERRg transactivation;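 also: hits increase reporter signal over DMSO so potencies reflect activators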
Estrogen-related receptor gamma (Homo sapiens), sequence (P62508 whole entry, looked up, the tested form may be a part): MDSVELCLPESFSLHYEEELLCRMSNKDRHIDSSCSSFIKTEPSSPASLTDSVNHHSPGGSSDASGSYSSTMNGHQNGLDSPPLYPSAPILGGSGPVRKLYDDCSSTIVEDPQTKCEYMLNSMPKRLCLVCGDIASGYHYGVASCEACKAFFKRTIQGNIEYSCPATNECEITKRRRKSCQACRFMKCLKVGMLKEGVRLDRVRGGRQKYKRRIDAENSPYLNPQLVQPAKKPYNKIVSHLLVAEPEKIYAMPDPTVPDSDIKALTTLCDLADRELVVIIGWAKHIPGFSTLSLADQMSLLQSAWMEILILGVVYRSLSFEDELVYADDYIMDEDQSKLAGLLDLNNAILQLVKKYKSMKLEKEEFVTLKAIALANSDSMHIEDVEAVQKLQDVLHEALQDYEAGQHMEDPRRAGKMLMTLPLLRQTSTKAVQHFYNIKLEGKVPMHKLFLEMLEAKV
Method in brief: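 Exogenous NR-Gal4 chimera activity was assessed in HepG2 cells bearing transfected GAL4-UAS reporters. After 24 h dosing, total RNA underwent RT-PCR, fluorescent primer extension and HpaI digestion before capillary electrophoresis, with gain of signal scored against DMSO.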

[17] = target: Glucocorticoid receptor (Homo sapiens) (UniProt P04150); test: ATG_GR_TRANS: Attagene TRANS-FACTORIAL HepG2 Assay for human Glucocorticoid Receptor (GR) (AID 2282978); conditions: HepG2 Attagene TRANS GR reporter, mRNA transcription;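 also: activators score as hits since higher reporter transcript over DMSO is fitted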
Glucocorticoid receptor (Homo sapiens), sequence (P04150 whole entry, looked up, the tested form may be a part): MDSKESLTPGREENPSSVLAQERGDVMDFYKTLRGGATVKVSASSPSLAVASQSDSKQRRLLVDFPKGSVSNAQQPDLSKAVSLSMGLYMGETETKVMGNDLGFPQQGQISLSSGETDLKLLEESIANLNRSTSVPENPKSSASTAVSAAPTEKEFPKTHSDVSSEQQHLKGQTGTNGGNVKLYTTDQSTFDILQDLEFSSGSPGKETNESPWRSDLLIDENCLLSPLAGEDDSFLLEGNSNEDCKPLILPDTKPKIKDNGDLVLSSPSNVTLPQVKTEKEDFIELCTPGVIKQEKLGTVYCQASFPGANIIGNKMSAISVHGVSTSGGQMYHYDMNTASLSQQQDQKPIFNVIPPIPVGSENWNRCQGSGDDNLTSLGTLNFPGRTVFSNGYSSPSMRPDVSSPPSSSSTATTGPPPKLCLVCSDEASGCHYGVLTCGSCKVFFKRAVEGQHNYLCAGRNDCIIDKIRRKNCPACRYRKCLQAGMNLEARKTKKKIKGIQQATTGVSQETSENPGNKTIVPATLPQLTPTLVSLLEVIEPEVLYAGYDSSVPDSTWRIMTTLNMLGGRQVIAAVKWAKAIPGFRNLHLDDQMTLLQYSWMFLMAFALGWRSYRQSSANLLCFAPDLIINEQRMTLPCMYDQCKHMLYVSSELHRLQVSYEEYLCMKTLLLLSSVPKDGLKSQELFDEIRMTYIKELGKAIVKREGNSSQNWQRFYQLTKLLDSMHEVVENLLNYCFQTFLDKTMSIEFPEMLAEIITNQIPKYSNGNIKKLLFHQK
Method in brief: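 Reporter transcript levels, detected by fluorescence after RT-PCR and capillary electrophoresis, served as the endpoint. HepG2 cells bearing transfected GAL4-UAS reporters responsive to NR-GAL4 chimeras were incubated with compound 24 h; DMSO defined baseline.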

[18] = ATG_GAL4_TRANS: Attagene TRANS-FACTORIAL HepG2 Assay for GAL4 (Internal Marker) (AID 2282976); conditions: HepG2 Attagene TRANS GAL4 internal marker reporter
Method in brief: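 Background-control readout: GAL4-UAS reporter transcript in transiently transfected HepG2 cells after 24 h compound exposure. Measured by RT-PCR, 6-FAM primer extension, HpaI digest and capillary electrophoresis; gain-of-signal fit versus DMSO.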

[19] = target: Bile acid receptor (Homo sapiens) (UniProt Q96RI1); test: ATG_FXR_TRANS: Attagene TRANS-FACTORIAL HepG2 Assay for Farnesoid X Receptor (FXR) (AID 2282979); conditions: HepG2 Attagene TRANS FXR-GAL4 reporter transcription;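 also: hits raise reporter mRNA above DMSO so AC50 marks FXR activation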
Bile acid receptor (Homo sapiens), sequence (Q96RI1 whole entry, looked up, the tested form may be a part): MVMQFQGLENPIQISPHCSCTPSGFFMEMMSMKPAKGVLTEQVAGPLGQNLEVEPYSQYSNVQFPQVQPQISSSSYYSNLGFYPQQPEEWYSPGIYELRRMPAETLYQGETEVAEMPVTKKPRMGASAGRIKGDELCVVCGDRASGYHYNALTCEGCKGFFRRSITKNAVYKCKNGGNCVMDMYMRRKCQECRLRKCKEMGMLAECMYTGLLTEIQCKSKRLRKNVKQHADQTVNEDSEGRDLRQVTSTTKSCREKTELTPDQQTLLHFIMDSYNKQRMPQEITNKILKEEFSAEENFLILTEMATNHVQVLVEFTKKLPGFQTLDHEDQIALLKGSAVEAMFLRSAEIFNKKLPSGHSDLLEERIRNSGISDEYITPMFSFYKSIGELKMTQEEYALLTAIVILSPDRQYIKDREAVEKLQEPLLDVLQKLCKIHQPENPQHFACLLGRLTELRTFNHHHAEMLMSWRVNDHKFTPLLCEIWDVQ
Method in brief: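 HepG2 cells were transiently transfected with GAL4-UAS reporters driven by chimeric NR-Gal4 proteins and dosed for 24 h. Reporter mRNA was quantified by RT-PCR, fluorescent labelling, HpaI digestion and capillary electrophoresis, with gain of signal scored versus DMSO.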

Measured: AC50

CCCCCC#CC(=O)OC
inactive: [1] | [2] | [3] | [4] | [5] | [6] | [7] | [8] | [9] | [10]

NC(=O)NC(N)=O
inactive: [1] | [11] | [3] | [5] | [7] | [12] | [13] | [8] | [9] | [14] | [10]

C[N+](C)(C)CCO
inactive: [1] | [11] | [2] | [5] | [6] | [12] | [13] | [10]

O=C(O)c1ccc(C(=O)O)c(C(=O)O)c1
inactive: [1] | [11] | [3] | [4] | [15] | [5] | [16] | [17] | [7] | [8] | [9] | [14] | [10]

CCOC(=O)CC1(C)OCC(C)O1 (stereo unspecified)
inactive: [1] | [11] | [3] | [4] | [5] | [18] | [12] | [8] | [10]

O=C1CCC(=O)N1
inactive: [1] | [2] | [4] | [15] | [5] | [6] | [16] | [17] | [19] | [7] | [8] | [9] | [14] | [10]

O=c1cc[nH]cc1
active: [11] 0.0823 µM
inactive: [1] | [2] | [5] | [19] | [7] | [13] | [8] | [9] | [14] | [10]

CC(=O)CC(=O)N(C)C
inactive: [1] | [2] | [5] | [17] | [19] | [12] | [13] | [8] | [9] | [14] | [10]

C=CC(C)(CCC=C(C)C)OC(=O)CC (stereo unspecified)
inactive: [1] | [11] | [2] | [3] | [5] | [6] | [18] | [17] | [19] | [7] | [12] | [13] | [9] | [14] | [10]

Nc1cc([N+](=O)[O-])ccc1C(=O)O
inactive: [1] | [11] | [2] | [3] | [5] | [6] | [7] | [12] | [13] | [14] | [10]

C/C=C(\C)C(=O)OC/C=C(\C)CCC=C(C)C
active: [14] 20 µM
inactive: [1] | [11] | [2] | [5] | [17] | [13] | [8] | [9] | [10]

Cc1cccc(C)c1
inactive: [1] | [11] | [2] | [5] | [16] | [17] | [7] | [8] | [14] | [10]

O=C(C=Cc1ccccc1)OCCCc1ccccc1
active: [4] 15.3 µM
inactive: [1] | [11] | [2] | [5] | [6] | [17] | [12] | [13] | [9] | [14] | [10]

CC(C)=CC(=O)O
inactive: [1] | [11] | [2] | [5] | [7] | [13] | [8] | [9] | [14] | [10]

O=C(OCc1ccccc1)c1ccccc1O
inactive: [1] | [11] | [2] | [5] | [17] | [12] | [13] | [9] | [10]

CC/C=C\CCOC(C)OCC (stereo unspecified)
inactive: [1] | [11] | [2] | [4] | [5] | [18] | [17] | [13] | [8] | [9] | [14] | [10]

COc1ccc(OC)cc1
inactive: [1] | [2] | [15] | [5] | [17] | [7] | [13] | [8] | [10]

CC(CO)(CO)[N+](=O)[O-]
inactive: [1] | [11] | [2] | [4] | [5] | [18] | [19] | [7] | [13] | [9] | [10]

NC(=O)c1c(Cl)cccc1Cl
inactive: [1] | [11] | [2] | [4] | [15] | [5] | [19] | [13] | [8] | [10]
